High-throughput results (PubChem BioAssay)
Compounds with a hit are over-represented: about 2.4% of the library has one in this group of screens.
POLB inh = DNA polymerase beta (human) inhibition; hit rate 1.3% among 340,000; Pol beta primer extension/strand displacement, fluorescence kinetic; Potency, µM (highest dose often 114 µM), hits mostly inhibitors; AID 485314
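Values derive from four-parameter Hill fits of normalized kinetic data: reads at 0 and 10 min following addition of 50 nM substrate to 10 nM Pol beta preincubated 15 min with compound.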
Pol eta inh-1 = DNA polymerase eta (human) inhibition; Q9Y253; recombinant Pol eta, fluorescent DNA replication assay; Potency, µM (doses to about 114 µM), most hits filed as inhibitors; hit rate 1.2% among 390,000
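Pol eta (10 nM) was preincubated with compounds for 15 min at room temperature, after which fluorescent replication substrate (50 nM final) was added to start the reaction. Fluorescence was read kinetically at 0 and 10 min.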
Pol kappa inh-1 = inhibitors of human DNA polymerase kappa | purified Pol kappa, fluorescent DNA synthesis assay, 10 min | AID 588579 | hit rate 0.53% among 400,000 | Q9UBT6 | Potency, µM (doses to about 107 µM), most hits filed as inhibitors
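Enzyme at 10 nM met test compounds for 15 min at room temperature. Substrate addition (50 nM final) began the reaction, which was monitored by fluorescence at 0 and 10 min.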
Pol iota inh = DNA polymerase iota (human) inhibition | Q9UNA4 | Pol iota fluorescent replication assay, 10 min | Potency, µM (highest dose often 115 µM), most hits filed as inhibitors | hit rate 1% among 390,000 | AID 588590
Target sequence (Q9UNA4 whole entry, looked up): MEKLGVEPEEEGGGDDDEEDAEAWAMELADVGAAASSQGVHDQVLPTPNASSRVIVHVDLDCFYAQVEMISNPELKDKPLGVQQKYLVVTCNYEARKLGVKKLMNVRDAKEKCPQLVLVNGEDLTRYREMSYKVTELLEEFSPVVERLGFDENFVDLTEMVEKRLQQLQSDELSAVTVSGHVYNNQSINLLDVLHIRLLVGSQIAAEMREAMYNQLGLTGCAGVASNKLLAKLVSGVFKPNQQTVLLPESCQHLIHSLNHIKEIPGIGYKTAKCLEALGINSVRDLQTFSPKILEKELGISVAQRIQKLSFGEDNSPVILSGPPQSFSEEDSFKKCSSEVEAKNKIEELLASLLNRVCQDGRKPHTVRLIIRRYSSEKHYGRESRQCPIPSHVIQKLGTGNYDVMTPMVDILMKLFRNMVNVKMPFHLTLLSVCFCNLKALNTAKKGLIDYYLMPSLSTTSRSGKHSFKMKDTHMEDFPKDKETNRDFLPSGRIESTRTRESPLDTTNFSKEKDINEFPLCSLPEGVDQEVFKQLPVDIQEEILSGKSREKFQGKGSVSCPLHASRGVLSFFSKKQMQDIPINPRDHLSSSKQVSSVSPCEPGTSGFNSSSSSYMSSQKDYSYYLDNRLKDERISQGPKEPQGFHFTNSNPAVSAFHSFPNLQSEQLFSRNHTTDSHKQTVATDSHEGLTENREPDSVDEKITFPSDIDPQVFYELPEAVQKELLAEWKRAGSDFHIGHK
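Pol iota at 10 nM preincubated 15 min with compounds at room temperature; reaction started with fluorescent substrate, 50 nM final. Fluorescence read kinetically at 0 and 10 min; buffer-only wells as negative control.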
L3MBTL1 block = blocks human L3MBTL1 | AlphaScreen L3MBTL1–H3K9me1 peptide binding | Potency, µM (doses to about 57.1 µM), hits mostly inhibitors | hit rate 0.66% among 230,000; further: nearly all actives have a fitted effect of over 60% in size
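L3MBTL1 50 nM + b-AHA-H3(1-15)K9me1 75 nM, 30 min RT; compound added, 30 min RT; streptavidin donor/Ni-chelate acceptor beads 10 ug/mL each final, 30 min RT dark; AlphaScreen read.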
GALK inh confirm = galactokinase (human) inhibition, confirmation. AID 2015. Potency, µM (doses to about 115 µM), most hits filed as inhibitors. hit rate 70% among 150. purified GALK, Kinase-Glo ATP depletion luminescence. shares compounds with Pol eta inh-1
Redox cycling = counter-screen for GALK inhibitors: redox cycling H2O2 generation; hit rate 40% among 150; Potency, µM (top dose mostly 115 µM), actives largely listed as inhibitors; shares compounds with Pol eta inh-1; Phenol red-HRP H2O2 redox cycling, absorbance 600 nm
HEK293 viability = reduces HEK-293 cell viability in GALK counter-screen. shares compounds with Pol eta inh-1. HEK-293 viability, ATP luminescence (CellTiter-Glo), 24/48 h. Potency, µM (series often up to 46.1 µM), actives largely listed as inhibitors. hit rate 10% among 170
Pol kappa inh-2 = confirmation of human DNA polymerase kappa inhibitors | AID 720501 | purified Pol-kappa, fluorescent strand-displacement substrate | Potency, µM, usual class: inhibitors | shares compounds with Pol eta inh-1 | hit rate 76% among 920
Pol eta inh-2 = Pol eta (human) inhibition, cherry-pick confirmation; Pol eta primer extension, TAMRA/BHQ fluorescence, 10 min; AID 720502; Potency, µM, actives largely listed as inhibitors; hit rate 64% among 2,600; shares compounds with Pol eta inh-1
Hits are given with their value; - = inactive; ? = inconclusive; . = no result given; ! = repeats disagree; [ ] = another dose, or the depositor's remark. The call rests on the fitted dose curve; in most records, active means well fitted curve in the direction sought with a large enough effect; inconclusive means small, poorly fitted or top-dose-only effect, or another doubt; inactive means no such curve, though single readings can be large; an effect the other way counts as inactive or inconclusive.

SMILES | POLB inh | Pol eta inh-1 | Pol kappa inh-1 | Pol iota inh | L3MBTL1 block | Pol eta inh-2 | others
COc1cc(C(CC(=O)N2CCCC2)c2c(OC)cc(OC)c3c(-c4ccccc4)cc(=O)oc23)cc(OC)c1OC (configuration not stated) | 45µM | 40µM | ? | ? | . | ?
CCc1ccccc1Nc1nn2c(=O)c3ccc(C(=O)NC(C)C)cc3nc2s1 | - | - | - | - | . | .
COc1ccc(C(CC(=O)N2CCOCC2)c2c(OC)cc(OC)c3c(-c4ccccc4)cc(=O)oc23)cc1 (configuration not stated) | 35µM | 40µM | ? | 71µM | . | ?
C[C@H]1CN(C2CCCCC2)C(=O)[C@@H]1CC(=O)Nc1ccccc1 | . | - | . | . | . | .
Cc1cccc(OCC(=O)Nc2cccc(C(=O)OCc3cc(=O)n4c(C)csc4n3)c2)c1 | - | - | - | - | . | .
COC(=O)c1ccc(CSc2ccc3nnc(-c4ccccn4)n3n2)o1 | - | - | - | - | ? | . | GALK inh confirm=-;Redox cycling=-;HEK293 viability=-
COc1cc(NS(=O)(=O)c2ccc(N/C=C(\C#N)c3nc4cc(Cl)ccc4o3)cc2)nc(OC)n1 | - | 35µM | - | - | . | ?
CCc1nnc(NC(=O)c2cc(=O)c3cc(C)c(C)cc3o2)s1 | - | - | - | - | . | .
CC(=O)c1cccc(-c2ccc3c(=O)[nH]c(Nc4ccccc4)cc3c2)c1 | . | 20µM | ? | ? | . | 76
CCOC(=O)c1c(C)[nH]c(C)c1S(=O)(=O)NCC(=O)Nc1cccc(Cl)c1 | - | - | - | - | . | .
COc1cc(/C=C2/C(=N)N3C(=NC2=O)SN=C3S(=O)(=O)C(C)C)ccc1OS(=O)(=O)c1ccccc1 | ? | . | . | . | . | . | GALK inh confirm=?;Redox cycling=-;HEK293 viability=-
COc1cccc(-n2cc(C(=O)Oc3cccc(C(F)(F)F)c3)c3ccccc3c2=O)c1 | - | - | - | - | . | .
O=C(c1cc(-c2ccco2)on1)N1CCCc2ccccc21 | 35.5µM | 79.4µM | 79.4µM | ? | - | ?
CCOc1ccc(C(=O)N/N=C/c2ccc(-c3ccc(S(=O)(=O)Nc4ncccn4)cc3)o2)cc1 | - | 22.4µM | ? | 17.8µM | . | ? | Pol kappa inh-2=23.8
O=C(Nc1nnc(S(=O)(=O)N2CCCc3ccccc32)s1)c1ccc(Cl)cc1 | - | ? | - | - | . | . | Pol kappa inh-2=?
Cc1ccc(NC(=O)CN(C)S(=O)(=O)c2ccc3[nH]c(=O)oc3c2)c(C)c1 | ? | 79.4µM | - | - | . | 26.9
Cc1cc(C)cc(-n2ccnc2SCC(=O)Nc2nnc(C)s2)c1 | - | - | - | - | . | .
O=C(NNc1cc(N2CCOCC2)nc(N2CCOCC2)n1)c1ccc([N+](=O)[O-])cc1 | - | 89µM | - | 6.3µM | - | . | GALK inh confirm=24µM;Redox cycling=4.2µM;HEK293 viability=-
O=C1CCCC2=C1C(c1ccc(Cl)cc1)N=C(Nc1nc3ccccc3o1)N2 (configuration not stated) | . | . | - | - | . | . | HEK293 viability=-
Cc1ccc(OCc2ccoc2C(=O)O)cc1C | 18µM | 7.1µM | ? | ? | ? | ?
COc1ccc(-c2nc(SCCOc3cc(C)ccc3C(C)C)n3[nH]c(=O)cc3n2)cc1 | - | - | - | - | . | .
CCN(CC)S(=O)(=O)c1ccc(NC(=O)Cc2cccs2)cc1 | 28.2µM | 56.2µM | - | ? | . | ?
CN(C)CCCN1C(=O)c2cccc3cccc(c23)C1=O | ? | - | - | - | - | .
O=C(Nc1cccc(N2C(=O)C3C4C=CC(C4)C3C2=O)c1)c1cccs1 (configuration not stated) | - | - | - | - | - | .
C=CC[n+]1cccc2cc(Br)ccc21 | . | . | - | - | . | .
SMILES | POLB inh | Pol eta inh-1 | Pol kappa inh-1 | Pol iota inh | L3MBTL1 block | Pol eta inh-2 | others
O=C1CN(C(=O)COC(=O)c2ccc([N+](=O)[O-])s2)c2ccccc2N1 | . | 22µM | - | ? | ? | ?
CC(=O)Nc1sc2c(c1-c1nc3ccccc3s1)CCSC2 | . | . | . | . | . | 75.7
COc1cc(/C=C(\C#N)c2nc3ccc(C)cc3[nH]2)ccc1OCc1ccc(C)cc1 | ? | ? | ? | ? | . | . | Pol kappa inh-2=?
CCC(C)NC(=O)NC(=O)CSc1nnc(-c2ccccc2F)n1C1CC1 (configuration not stated) | - | - | - | - | . | .
CN(C)Cc1cc(C(C)(C)C)cc(C(C)(C)C)c1O | - | - | - | - | - | .
CCc1ccc(S(=O)(=O)c2nnn3c2nc(Nc2ccc(C)c(Cl)c2)c2sccc23)cc1 | - | - | - | - | . | .
O=C1C2CCCCN2C(=O)N1CCCCN1CCN(c2cccc(Cl)c2)CC1 (configuration not stated) | - | - | - | - | - | .
CC1=NN(c2ccccc2)C(=O)/C1=C/c1c(O)n(-c2ccc(F)c(Cl)c2)[nH]c1=O | ? | 28µM | ? | - | - | . | GALK inh confirm=30µM;Redox cycling=-;HEK293 viability=-
CC(C)=CNNC(=O)c1ccc(O)cc1 | . | . | - | - | . | .
Cc1cccc(C(=O)Nc2cc3c(cc2N2CCCCC2)n(C)c(=O)n3C)c1 | - | - | - | - | . | .
CCc1cccc(C)c1NC(=O)Cn1ccn(-c2ccc(F)cc2)c(=O)c1=O | - | - | - | - | . | .
CN(C)S(=O)(=O)c1cccc(NC(=O)COC(=O)/C=C/c2ccco2)c1 | 32µM | ? | - | - | ? | ?
Cc1cc(C)c(S(=O)(=O)/N=C2\C=C(NS(=O)(=O)c3ccccc3)C(=O)c3ccccc32)c(C)c1 | - | - | - | ? | . | .
O=C(Nc1ccc(-c2nc3cc(NC(=O)c4cccs4)ccc3o2)cc1)c1cccs1 | - | - | - | - | - | .
O=C(CSc1nc2ccccc2c(=O)n1-c1ccccc1)NC(=O)CN1CCCC1=O | 12.6µM | 44.7µM | ? | ? | ? | ?
COc1ccc2c(=O)c(C)c(-c3ccccc3)oc2c1CN(C)C | . | . | -[19.4 µM] | . | . | .
CNc1cc[n+](C)c2ccccc12 | . | . | - | - | . | .
CC1CC=CC2C1C(=O)N(Cc1ccccc1)C2c1ccc(-c2ccc(N(C)C)cc2)cc1F (configuration not stated) | . | . | - | - | . | .
COc1cc(SC)ccc1C(=O)NCCCn1ccnc1 | - | - | - | - | - | .
